Compound activity: PubChem, National Center for Advancing Translational Sciences (NCATS)
An excerpt weighted towards active compounds, which were near 7.2% of everything screened.
SNCA viab count = cell viability loss counter-screen; HEK-293-SNCA-luc viability, GF-AFC fluorescence, 24 h; Potency, µM (series often up to 57.1 µM), usual class: cytotoxic; actives 0.12% (n = 150,000); note: nearly all actives have a fitted effect of over 30% in size
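HEK-293-SNCA-luc cells (1500/well) plated 24 h, then exposed 24 h to a dilution series; GF-AFC added 30 min at 37C, fluorescence 405/540 nm; normalised to medium-only and DMSO wells, Hill fit.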
SNCA expr inhib = inhibitors of alpha-synuclein (SNCA) gene expression; HEK-293 SNCA-luciferase knock-in, luminescence, 24 h; Potency, µM (series often up to 57.2 µM), most hits filed as inhibitors; actives 0.17% (n = 140,000); note: nearly all actives have a fitted effect of over 45% in size
FLuc inh = blocks purified firefly luciferase enzyme activity. P08659. purified P. pyralis luciferase, luminescence, biochemical. Potency, µM (series often up to 115 µM), most hits filed as inhibitors. actives 2.5% (n = 76,000); note: nearly all actives have a fitted effect of over 65% in size
Target sequence (P08659 whole entry, looked up): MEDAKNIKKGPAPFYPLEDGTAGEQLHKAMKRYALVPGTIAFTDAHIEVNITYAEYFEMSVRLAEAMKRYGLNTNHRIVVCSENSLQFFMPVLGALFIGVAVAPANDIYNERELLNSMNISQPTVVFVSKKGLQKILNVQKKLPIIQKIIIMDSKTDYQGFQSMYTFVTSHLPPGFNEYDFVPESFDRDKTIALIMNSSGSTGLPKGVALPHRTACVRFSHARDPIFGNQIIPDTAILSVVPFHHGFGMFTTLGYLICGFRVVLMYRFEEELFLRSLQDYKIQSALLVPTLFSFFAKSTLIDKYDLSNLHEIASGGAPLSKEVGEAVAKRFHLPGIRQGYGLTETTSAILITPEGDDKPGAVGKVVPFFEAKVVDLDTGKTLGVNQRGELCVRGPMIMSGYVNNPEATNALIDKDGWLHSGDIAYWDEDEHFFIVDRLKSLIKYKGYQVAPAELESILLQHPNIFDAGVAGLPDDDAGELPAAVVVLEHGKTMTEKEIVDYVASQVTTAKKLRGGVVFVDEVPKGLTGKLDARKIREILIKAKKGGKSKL
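Luminescence read by CCD imaging after purified firefly luciferase (10nM final) was added to substrate buffer holding 10uM D-luciferin and 10uM ATP, pH 7.5, pre-dosed with compound.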
hNpr1 antagonist = human Npr1 receptor antagonism; P16066; HEK293 hNpr1 GloSensor cGMP, ANP-stimulated luminescence; Potency, µM (highest dose often 46.3 µM), most hits filed as inhibitors; actives 1.6% (n = 76,000); calls by dose curve; note: nearly all actives have a fitted effect of over 60% in size
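HEK293 cells stably expressing human Npr1 and cGMP GloSensor pGS-40F, loaded 2 h with 2% GloSensor reagent, given compound 30 min at room temperature. Luminescence read before and 20 min after 0.1 nM hNppA.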
HEK cytotox = HEK 293 cell cytotoxicity; HEK 293 viability, ATP luminescence (CellTiter-Glo), 48-72 h; Potency, µM (top dose mostly 115 µM), most hits filed as inhibitors; actives 6.6% (n = 94,000); AID 1345083; note: nearly all actives have a fitted effect of over 60% in size
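HEK 293 seeded at 250 cells/well receive compound via pintool. After 48 or 72 hr at 37 degree Celsius, 5% CO2 and 95% humidity, CellTiter-Glo is dispensed and luminescence read following 10 min at room temperature.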
NIH3T3 tox = cytotoxic compounds in NIH 3T3 cells | NIH 3T3 viability, CellTiter-Glo ATP luminescence, 48-72 h | Potency, µM (series often up to 96.7 µM), hits mostly inhibitors | actives 4.3% (n = 94,000) | AID 1345082; note: nearly all actives have a fitted effect of over 55% in size
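Cytotoxicity is measured as loss of cellular ATP: NIH 3T3 cells (400/well) are exposed to compound for 48 or 72 hr at 37 °C, then CellTiter-Glo luminescence is imaged after 10 min at room temperature.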
Large screens that a line does not name were inactive; ! = not active in a repeat. Unless noted, calls come from the whole dose curve; as a rule, active = well fitted curve in the direction sought with a large enough effect; inconclusive = small, poorly fitted or top-dose-only effect, or another doubt; inactive = no such curve, though single readings can be large; an effect the other way counts as inactive or inconclusive.

O=C1OCC2(CCN(Cc3cccc(OC(F)(F)F)c3)C2)N1c1ccncc1 (stereo unspecified)	SNCA expr inhib inconclusive, HEK cytotox 100µM, NIH3T3 tox inconclusive
CC(=O)N1CCC(NC[C@@H]2C=C(C)[C@H](Cc3nc4ccc(Cl)cc4[nH]3)C[C@H]2C(C)C)CC1	none
CN(Cc1ccccc1)C(=O)c1ccnc(-c2nnc3ccc(N(C)c4ccccc4)nn23)c1	HEK cytotox inconclusive
CC(C)NC(=O)C[C@@H]1CCNC[C@@H]1Cc1cc(CC2CCCCC2)on1	HEK cytotox inconclusive, NIH3T3 tox 100µM
S=C(Nc1cccc2ccccc12)N[C@H]1CO[C@H]2[C@@H]1OC[C@H]2OCc1ccccc1	hNpr1 antagonist inconclusive, HEK cytotox 63.1µM, NIH3T3 tox inconclusive
O=C1COCC2(CN1Cc1cccc(OC(F)(F)F)c1)CN(c1ccccc1F)C2	HEK cytotox 89µM, NIH3T3 tox 89µM
CCCNC(=O)N1CCOC[C@H](Oc2ccccc2)C1	none
COc1ccccc1-c1ccnc(N[C@H]2CO[C@H]3[C@@H]2OC[C@@H]3NC(=O)NC2CCCCC2)n1	HEK cytotox inconclusive, NIH3T3 tox inconclusive
O=C(NCc1ccc(Cl)cc1)c1ccc2nnc(-c3ccc(OC(F)(F)F)cc3)n2c1	HEK cytotox inconclusive, NIH3T3 tox inconclusive (no result: FLuc inh, hNpr1 antagonist)
CN(C)c1ccc(CN2CCCC3(C2)C(=NC2CCCC2)NC(=O)N3c2cccnc2)cc1 (stereo unspecified)	NIH3T3 tox inconclusive (no result: FLuc inh, hNpr1 antagonist)
O=C(NCc1ccccc1)c1noc(-c2ccc3c(c2)OCO3)n1	FLuc inh 40µM, HEK cytotox inconclusive, NIH3T3 tox inconclusive
Cc1ccc(NC(=O)c2ccc3c(c2)N(C)C2CCCCN2C3=O)cc1 (stereo unspecified)	FLuc inh 40µM, HEK cytotox inconclusive
COc1cccc(-c2cc(C(=O)NCc3c(C)cc(C)[nH]c3=O)c3c(c2)N(C(C)C)CCO3)c1OC	HEK cytotox 79µM, NIH3T3 tox inconclusive
CCCCOC(=O)c1ccc(N2CC3CCC(C2)N3CC(F)(F)F)nn1	none (no result: FLuc inh, hNpr1 antagonist)
COc1ccc(NC(=O)C2CCN(c3cc(C(F)(F)F)ncn3)CC2)cc1OC	HEK cytotox inconclusive
COc1ccc(C(=O)N2CCc3nc(-c4ccccc4)nc(-c4ccc(Cl)cc4)c3C2)cc1	HEK cytotox 22µM, NIH3T3 tox inconclusive (no result: FLuc inh, hNpr1 antagonist)
Cc1ccc(C(=O)N2CCC(CCC(=O)NCCc3c[nH]c4ccccc34)CC2)cc1	FLuc inh 32µM, HEK cytotox inconclusive, NIH3T3 tox inconclusive
COc1ccc(CN2Cc3[nH]cnc3C[C@H]2C(=O)NCc2ccc(C#N)cc2)c2ccccc12	HEK cytotox inconclusive, NIH3T3 tox 79µM
CCc1ccccc1NC(=O)N1CCC(Oc2ncccc2C(=O)N2CCOCC2)C1 (stereo unspecified)	none
CC(=O)Oc1ccccc1C(=O)Nc1ccc2c(c1)CN(Cc1ccc(Cl)cc1)C(=O)C(C)O2 (stereo unspecified)	hNpr1 antagonist inconclusive, HEK cytotox inconclusive, NIH3T3 tox 25µM
Cc1cc(C)c(CNC(=O)c2cc(-c3ccccc3F)cc3c2OCCN3C(C)C)c(=O)[nH]1	SNCA expr inhib inconclusive, HEK cytotox inconclusive, NIH3T3 tox inconclusive
O=C(NCC1CC1)C1CCc2nnc(C3CC3)n21 (stereo unspecified)	none (no result: FLuc inh, hNpr1 antagonist)
CCOC(=O)c1ccc(N2C(=O)c3n[nH]c(-c4ccco4)c3C2c2ccc(OCC)cc2)cc1 (stereo unspecified)	SNCA viab count inconclusive, SNCA expr inhib 20µM (no result: FLuc inh, hNpr1 antagonist, HEK cytotox, NIH3T3 tox)
Cc1ccc([S+](=O)([O-])c2nnn3c2nc(NCc2ccncc2)c2ccccc23)cc1C	none (no result: FLuc inh, hNpr1 antagonist)
CC1(c2ccccc2)N(Cc2cccnc2)C(=O)OC12CCN(C(=O)c1ccccc1)CC2 (stereo unspecified)	NIH3T3 tox inconclusive
CC1CCN(CCNC(=O)c2ccc(Cn3c(SCc4ccccc4)nc4cccnc43)cc2)CC1	SNCA viab count 10µM (no result: FLuc inh, hNpr1 antagonist, HEK cytotox, NIH3T3 tox)
COc1ccc(CNC(=O)C2CCCN(Cc3cccc(-c4cccs4)c3)C2)cc1 (stereo unspecified)	HEK cytotox inconclusive, NIH3T3 tox inconclusive (no result: FLuc inh, hNpr1 antagonist)
COc1ccccc1-c1ccc(C(=O)N2CCC(C(=O)NC3CCCC3)CC2)cc1	HEK cytotox 28.2µM, NIH3T3 tox inconclusive (no result: FLuc inh, hNpr1 antagonist)
CCc1nc2c(c(-c3ccc(O)cc3)n1)CN(Cc1cccc(C(F)(F)F)c1)CC2	HEK cytotox inconclusive, NIH3T3 tox inconclusive
CC(C)CCNC(=O)c1cnc2n1CCN(Cc1ccc(C(C)C)cc1)CC2	SNCA expr inhib inconclusive, hNpr1 antagonist inconclusive, HEK cytotox 56µM, NIH3T3 tox inconclusive
O=C(c1ccccc1OCC1CCCN(Cc2c[nH]c3ccccc23)C1)N1CCCCC1 (stereo unspecified)	HEK cytotox 50µM, NIH3T3 tox inconclusive (no result: FLuc inh, hNpr1 antagonist)
COc1ccc(C(=O)Nc2ccc3c(N4CCCCC4)ncnc3c2)cc1	FLuc inh 25µM, HEK cytotox 40µM, NIH3T3 tox inconclusive
CCCCN(C)C(=O)c1cc(-c2ccc(C)cc2)cn1CC	SNCA viab count inconclusive, HEK cytotox inconclusive, NIH3T3 tox inconclusive
Cc1noc(-c2cccc(OC3CN(C(=O)NC4CCCC4)C3)c2)n1	HEK cytotox 79µM, NIH3T3 tox inconclusive
CCOc1ccc(C(=O)N2CCC(Cc3nc(-c4cnccn4)no3)CC2)cc1	NIH3T3 tox inconclusive
O=C(NC1CCN(c2cc(-c3ccc(F)cc3)[nH]n2)C1)c1cccc(OC(F)(F)F)c1 (stereo unspecified)	HEK cytotox 40µM, NIH3T3 tox inconclusive
CC(=O)c1ccc(NC(=O)N2C[C@@H]3C[C@H](C2)c2ccc(NC(=O)Nc4cccc(F)c4)c(=O)n2C3)cc1	FLuc inh 35µM
Cc1nnsc1C(=O)N[C@H]1CCN(C(=O)c2ccco2)[C@H](C(=O)N[C@H](Cc2c[nH]c3ccccc23)C(N)=O)C1	SNCA expr inhib inconclusive
COc1ccc(-c2cc(C(=O)NCC3CC3)c3c(C4CCNC4)noc3n2)cc1 (stereo unspecified)	HEK cytotox inconclusive, NIH3T3 tox inconclusive (no result: FLuc inh, hNpr1 antagonist)
O=C(c1ccoc1)N1CCC2(CC1)N=C(c1cccc(Br)c1)NO2	none
c1ccc(CCCc2noc(-c3ccc(N4CCCNCC4)nc3)n2)cc1	FLuc inh inconclusive, HEK cytotox 22µM, NIH3T3 tox inconclusive
